Experimental data as given in the supplement of paper PMC12669032.

Assays:
Experiment in all cases: growth AUC relative to DMSO control (median of replicates) (fraction); higher = more growth (less inhibition), active = hit call of the paper
Settings in all cases: 20 µM; 24 h;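 active = AUC reduced over 20% with Padj below 0.05 in at least 2 of 3 replicates; inactive = otherwise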
Coprococcus comes = test system: Coprococcus comes
Method in brief: (§1)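 Area under the growth curve was normalised to the plate median of solvent-only wells, or to row and column medians on the industrial chemical plate. Growth curves came from anaerobic gut bacterial monocultures in mGAM at 37 °C, seeded at OD600 0.05 with 20 µM compound (1% DMSO), and read at OD600 hourly for 24 h with the minimum OD set to 0. The value is the median of three biological replicates grown on separate days.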

Escherichia coli ED1a = test system: Escherichia coli ED1a
Method in brief: as §1

Escherichia coli IAI1 = test system: Escherichia coli IAI1
Method in brief: as §1

Eubacterium rectale = test system: Eubacterium rectale
Method in brief: as §1

[1] = test system: Fusobacterium nucleatum subsp. animalis
Method in brief: as §1

Lactobacillus gasseri = test system: Lactobacillus gasseri
Method in brief: as §1

Lactobacillus paracasei = test system: Lactobacillus paracasei
Method in brief: as §1

Odoribacter splanchnicus = test system: Odoribacter splanchnicus
Method in brief: as §1

[2] = test system: Parabacteroides distasonis
Method in brief: as §1

Parabacteroides merdae = test system: Parabacteroides merdae
Method in brief: as §1

Roseburia intestinalis = test system: Roseburia intestinalis
Method in brief: as §1

Streptococcus salivarius = test system: Streptococcus salivarius
Method in brief: as §1

Measured: growth AUC

CCOc1cc(OP(=S)(OC)OC)nc(CC)n1
inactive: Coprococcus comes 0.984 | Escherichia coli ED1a 1 | Escherichia coli IAI1 1.01 | Eubacterium rectale 1.04 | [1] 1.04 | Lactobacillus gasseri 0.996 | Lactobacillus paracasei 1.05 | Odoribacter splanchnicus 0.987 | [2] 0.951 | Parabacteroides merdae 0.979 | Roseburia intestinalis 0.98 | Streptococcus salivarius 0.983

Cc1occc1C(=O)Nc1ccccc1
inactive: Coprococcus comes 0.977 | Escherichia coli ED1a 0.966 | Escherichia coli IAI1 0.953 | Eubacterium rectale 1.16 | [1] 0.933 | Lactobacillus gasseri 0.973 | Lactobacillus paracasei 0.925 | Odoribacter splanchnicus 0.985 | [2] 0.971 | Parabacteroides merdae 0.998 | Roseburia intestinalis 0.996 | Streptococcus salivarius 0.995

CC(C)=NOCCOC(=O)[C@@H](C)Oc1ccc(Oc2cnc3cc(Cl)ccc3n2)cc1
inactive: Coprococcus comes 0.94 | Escherichia coli ED1a 1.01 | Escherichia coli IAI1 1.01 | Eubacterium rectale 0.957 | [1] 0.864 | Lactobacillus gasseri 1.04 | Lactobacillus paracasei 0.974 | Odoribacter splanchnicus 0.931 | [2] 0.983 | Parabacteroides merdae 0.955 | Roseburia intestinalis 1.05 | Streptococcus salivarius 0.966

CCOP(=S)(OCC)SCS(=O)(=O)CC
inactive: Coprococcus comes 1.02 | Escherichia coli ED1a 1.01 | Escherichia coli IAI1 0.992 | Eubacterium rectale 1.07 | [1] 1.14 | Lactobacillus gasseri 0.95 | Lactobacillus paracasei 0.967 | Odoribacter splanchnicus 0.993 | [2] 0.999 | Parabacteroides merdae 0.974 | Roseburia intestinalis 0.947 | Streptococcus salivarius 1.01

CC(C)OC(=O)C(C(=O)OC(C)C)=C1SCCS1
active: [2] 0.782
inactive: Coprococcus comes 1.06 | Escherichia coli ED1a 1.01 | Escherichia coli IAI1 0.988 | Eubacterium rectale 1.02 | [1] 1.02 | Lactobacillus gasseri 0.977 | Lactobacillus paracasei 0.98 | Odoribacter splanchnicus 0.995 | Parabacteroides merdae 1.01 | Roseburia intestinalis 1.06 | Streptococcus salivarius 1.02

CCOP(=S)(OCC)SCSP(=S)(OCC)OCC
inactive: Coprococcus comes 0.997 | Escherichia coli ED1a 0.983 | Escherichia coli IAI1 1.01 | Eubacterium rectale 0.954 | [1] 1.04 | Lactobacillus gasseri 0.988 | Lactobacillus paracasei 1.07 | Odoribacter splanchnicus 1.01 | [2] 1 | Parabacteroides merdae 0.997 | Roseburia intestinalis 1.09 | Streptococcus salivarius 0.958

CC1(C)[C@H](C=C(Cl)Cl)[C@H]1C(=O)OCc1c(F)c(F)cc(F)c1F
inactive: Coprococcus comes 1 | Escherichia coli ED1a 1.01 | Escherichia coli IAI1 1.03 | Eubacterium rectale 0.957 | [1] 1.04 | Lactobacillus gasseri 1.02 | Lactobacillus paracasei 0.947 | Odoribacter splanchnicus 1.02 | [2] 0.999 | Parabacteroides merdae 0.989 | Roseburia intestinalis 0.946 | Streptococcus salivarius 1.02

C=CC(N)=O
inactive: Coprococcus comes 1.01 | Escherichia coli ED1a 0.972 | Escherichia coli IAI1 1 | Eubacterium rectale 0.997 | [1] 1.02 | Lactobacillus gasseri 1.01 | Lactobacillus paracasei 1.01 | Odoribacter splanchnicus 1.01 | [2] 0.976 | Parabacteroides merdae 0.993 | Roseburia intestinalis 1.01 | Streptococcus salivarius 1.01

ClC1=C(Cl)[C@]2(Cl)C3CC=CC3[C@@]1(Cl)C2(Cl)Cl (stereo partly drawn)
inactive: Coprococcus comes 0.942 | Escherichia coli ED1a 0.99 | Escherichia coli IAI1 1.01 | Eubacterium rectale 0.951 | [1] 0.846 | Lactobacillus gasseri 0.989 | Lactobacillus paracasei 1.03 | Odoribacter splanchnicus 0.987 | [2] 1.04 | Parabacteroides merdae 0.984 | Roseburia intestinalis 1 | Streptococcus salivarius 1

Nc1cnn(-c2ccccc2)c(=O)c1Cl
inactive: Coprococcus comes 1.02 | Escherichia coli ED1a 1.03 | Escherichia coli IAI1 1 | Eubacterium rectale 1.03 | [1] 1.05 | Lactobacillus gasseri 1.07 | Lactobacillus paracasei 1.07 | Odoribacter splanchnicus 0.949 | [2] 0.996 | Parabacteroides merdae 0.997 | Roseburia intestinalis 1.1 | Streptococcus salivarius 1.1

CCNc1nc(Cl)nc(NC(C)(C)C#N)n1
inactive: Coprococcus comes 0.988 | Escherichia coli ED1a 1.02 | Escherichia coli IAI1 0.988 | Eubacterium rectale 0.889 | [1] 0.949 | Lactobacillus gasseri 1.19 | Lactobacillus paracasei 0.968 | Odoribacter splanchnicus 0.985 | [2] 1 | Parabacteroides merdae 1.01 | Roseburia intestinalis 1.03 | Streptococcus salivarius 0.976

CCCCNC(=O)n1c(NC(=O)OC)nc2ccccc21
inactive: Coprococcus comes 1.04 | Escherichia coli ED1a 1.04 | Escherichia coli IAI1 0.977 | Eubacterium rectale 0.917 | [1] 0.976 | Lactobacillus gasseri 1.01 | Lactobacillus paracasei 0.997 | Odoribacter splanchnicus 1.04 | [2] 0.945 | Parabacteroides merdae 0.965 | Roseburia intestinalis 0.985 | Streptococcus salivarius 0.999

O=C(O)C(F)(F)C(F)(F)C(F)(F)C(F)(F)C(F)(F)C(F)(F)C(F)(F)C(F)(F)F
inactive: Coprococcus comes 1.01 | Escherichia coli ED1a 1.01 | Escherichia coli IAI1 1.01 | Eubacterium rectale 0.99 | [1] 1 | Lactobacillus gasseri 1 | Lactobacillus paracasei 1.03 | Odoribacter splanchnicus 1.07 | [2] 1.18 | Parabacteroides merdae 1.01 | Roseburia intestinalis 0.975 | Streptococcus salivarius 0.998

COC(=O)NS(=O)(=O)c1ccc(N)cc1
inactive: Coprococcus comes 1.01 | Escherichia coli ED1a 0.972 | Escherichia coli IAI1 0.975 | Eubacterium rectale 1.28 | [1] 0.939 | Lactobacillus gasseri 0.848 | Lactobacillus paracasei 0.903 | Odoribacter splanchnicus 1.1 | [2] 1.08 | Roseburia intestinalis 0.929 | Streptococcus salivarius 0.893
active: Parabacteroides merdae 0.774

COc1ccc(/C(=C/C(=O)N2CCOCC2)c2ccc(F)cc2)cc1OC
inactive: Coprococcus comes 1.02 | Escherichia coli ED1a 0.974 | Escherichia coli IAI1 1.01 | Eubacterium rectale 0.966 | [1] 0.955 | Lactobacillus gasseri 0.971 | Lactobacillus paracasei 0.976 | Odoribacter splanchnicus 1.06 | [2] 1.01 | Parabacteroides merdae 1.02 | Roseburia intestinalis 0.975 | Streptococcus salivarius 1.04

CN(C)C1CSSSC1.O=C(O)C(=O)O
inactive: Coprococcus comes 0.99 | Escherichia coli ED1a 0.985 | Escherichia coli IAI1 1.02 | Eubacterium rectale 1.7 | [1] 1.05 | Lactobacillus gasseri 1.03 | Lactobacillus paracasei 0.972 | Odoribacter splanchnicus 0.962 | [2] 1.04 | Parabacteroides merdae 1.02 | Roseburia intestinalis 1.2 | Streptococcus salivarius 0.994

Clc1ccccc1Cl
inactive: Coprococcus comes 1.02 | Escherichia coli ED1a 0.971 | Escherichia coli IAI1 0.994 | Eubacterium rectale 0.972 | [1] 0.975 | Lactobacillus gasseri 0.948 | Lactobacillus paracasei 1.02 | Odoribacter splanchnicus 0.95 | [2] 0.996 | Parabacteroides merdae 1.01 | Roseburia intestinalis 0.968 | Streptococcus salivarius 1.07

CCS(=O)(=O)c1cccnc1S(=O)(=O)NC(=O)Nc1nc(OC)cc(OC)n1
inactive: Coprococcus comes 0.968 | Escherichia coli ED1a 1 | Escherichia coli IAI1 0.999 | Eubacterium rectale 0.943 | [1] 0.912 | Lactobacillus gasseri 1.01 | Lactobacillus paracasei 0.996 | Odoribacter splanchnicus 0.897 | [2] 1.02 | Parabacteroides merdae 0.993 | Roseburia intestinalis 1 | Streptococcus salivarius 0.93

OCC1C(CO)C2(Cl)C(Cl)=C(Cl)C1(Cl)C2(Cl)Cl (stereo not drawn)
inactive: Coprococcus comes 0.934 | Escherichia coli ED1a 0.994 | Escherichia coli IAI1 0.975 | Eubacterium rectale 1.07 | [1] 1 | Lactobacillus gasseri 0.827 | Lactobacillus paracasei 1.01 | [2] 1.09 | Parabacteroides merdae 0.892 | Roseburia intestinalis 0.953 | Streptococcus salivarius 0.82
active: Odoribacter splanchnicus 0.59

CSc1nnc(C(C)(C)C)c(=O)n1N
inactive: Coprococcus comes 1.07 | Escherichia coli ED1a 1.04 | Escherichia coli IAI1 1.01 | Eubacterium rectale 0.997 | [1] 1.03 | Lactobacillus gasseri 1.06 | Lactobacillus paracasei 1.03 | Odoribacter splanchnicus 1.05 | [2] 1.02 | Parabacteroides merdae 1.01 | Roseburia intestinalis 1.06 | Streptococcus salivarius 1.01

N#CC(CCc1ccc(Cl)cc1)(Cn1cncn1)c1ccccc1 (stereo not drawn)
inactive: Coprococcus comes 0.969 | Escherichia coli ED1a 1.03 | Escherichia coli IAI1 1.02 | Eubacterium rectale 1.07 | [1] 0.942 | Lactobacillus gasseri 0.904 | Lactobacillus paracasei 0.952 | Odoribacter splanchnicus 0.88 | Parabacteroides merdae 0.96 | Roseburia intestinalis 0.911 | Streptococcus salivarius 0.934
active: [2] 0.57

CC(C1CC1)C(O)(Cn1cncn1)c1ccc(Cl)cc1 (mixture of isomers)
inactive: Coprococcus comes 0.936 | Escherichia coli ED1a 1.01 | Escherichia coli IAI1 0.971 | Eubacterium rectale 1.02 | [1] 1.09 | Lactobacillus gasseri 0.975 | Lactobacillus paracasei 1.06 | Odoribacter splanchnicus 0.8 | [2] 1.01 | Parabacteroides merdae 0.988 | Roseburia intestinalis 1.06 | Streptococcus salivarius 0.973

CCNc1nc(NC(C)C)[nH]c(=O)n1
inactive: Coprococcus comes 0.992 | Escherichia coli ED1a 1.03 | Escherichia coli IAI1 1.05 | Eubacterium rectale 0.992 | [1] 1.06 | Lactobacillus gasseri 1.03 | Lactobacillus paracasei 0.963 | Odoribacter splanchnicus 0.994 | [2] 1.02 | Parabacteroides merdae 1 | Roseburia intestinalis 1.04 | Streptococcus salivarius 1.02

CCOC(=O)/C=C(C)/C=C/C[C@@H](C)CCCC(C)C
inactive: Coprococcus comes 0.979 | Escherichia coli ED1a 1 | Escherichia coli IAI1 0.997 | Eubacterium rectale 1.03 | [1] 1.15 | Lactobacillus gasseri 1.13 | Lactobacillus paracasei 1.01 | Odoribacter splanchnicus 0.954 | [2] 1.02 | Parabacteroides merdae 0.989 | Roseburia intestinalis 1.09 | Streptococcus salivarius 0.972
